According to PubChem BioAssay (NCI):
About 79,000 compounds went through this panel and 15% of them were active in at least one assay; those are over-represented in the sample as a whole. A number with no mark means an inactive call. The source made the active and inactive calls. No stated cut-off is given here; in the data, active means growth inhibition above about 70%; inactive means the rest.

Tests used:
[1] = NCI Yeast Anticancer Drug Screen. Data for the rad50 strain (AID 155);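 further: 0% = growth of vehicle-only cultures of the same strain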; details: S. cerevisiae rad50 strain growth inhibition, hits give high values
In short: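 DNA repair mutant yeast, compound exposure, growth read-out; inhibition is taken relative to vehicle.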

[2] = NCI Yeast Anticancer Drug Screen. Data for the mec2-1 strain (AID 157); details: S. cerevisiae mec2-1 strain, hits give high values
In short: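 Yeast mec2-1 mutant treated with compound. Readout: growth inhibition vs vehicle controls.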

[3] = NCI Yeast Anticancer Drug Screen. Data for the sgs1 mgt1 strain (AID 161);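 further: 0% = growth of cultures given vehicle only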; details: S. cerevisiae sgs1 mgt1 strain, hits give high values
In short: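 Genetically altered yeast, compound exposure, growth inhibition relative to vehicle.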

[4] = NCI Yeast Anticancer Drug Screen. Data for the cln2 rad14 strain (AID 165);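 further: 0% = growth equal to vehicle treated cultures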; details: S. cerevisiae cln2 rad14 strain, hits give high values
In short: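 cln2 rad14 yeast strain; compound exposure; growth inhibition read vs vehicle controls.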

[5] = NCI Yeast Anticancer Drug Screen. Data for the bub3 strain (AID 167); details: S. cerevisiae bub3 mutant strain, hits give high values
In short: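 In this screen, a yeast mutant lacking normal mitotic checkpoint function is challenged with compound. Relative growth versus vehicle gives the inhibition value.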

[6] = NCI Yeast Anticancer Drug Screen. Data for the mlh1 rad18 strain (AID 175); details: S. cerevisiae mlh1 rad18 strain growth inhibition, hits give high values
In short: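 Yeast w/ defined DNA-repair lesions; compound exposure; growth vs vehicle controls → % inhibition.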

[7] = at 5.0 µM (retest, dose inferred, filed as 0.5)
[8] = at 50.0 µM (retest, dose inferred, filed as 5.0)

SMILES	growth inhibition [1, 7]	growth inhibition [1, 8]	growth inhibition ([1]; at 50.0 µM)	growth inhibition [2, 7]	growth inhibition [2, 8]	growth inhibition ([2]; at 50.0 µM)	growth inhibition [3, 7]	growth inhibition [3, 8]	growth inhibition ([3]; at 50.0 µM)	growth inhibition [4, 7]	growth inhibition [4, 8]	growth inhibition ([4]; at 50.0 µM)	growth inhibition [5, 7]	growth inhibition [5, 8]	growth inhibition ([5]; at 50.0 µM)	growth inhibition [6, 7]	growth inhibition [6, 8]	growth inhibition ([6]; at 50.0 µM)
O=C(Nc1ccc(S(=O)(=O)NC2CCCCC2)cc1)OCc1ccccc1	91% (active)	17%	57%	99% (active)	26%	9.85%	100% (active)	12%	73% (active)	28%	-10%	30.7%	99% (active)	43%	28.4%	91% (active)	30%	54.6%
CCC[CH2][Sn]([CH2]CCC)([O]C(=O)c1c(F)cccc1F)[O]C(=O)c1c(F)cccc1F	80% (active)	80% (active)	88.8% (active)	66%	66%	89.7% (active)	80% (active)	80% (active)	87.3% (active)	70% (active)	70% (active)	86.9% (active)	72% (active)	72% (active)	83.6% (active)	73% (active)	73% (active)	84% (active)
CCCCCCCCCCCC(=O)OCC1OC(n2cc(F)c(=O)[nH]c2=O)C(N)C(O)C1O (stereo not drawn)	34%	34%	90.2% (active)	31%	31%	91% (active)	10%	10%	89.1% (active)	22%	22%	91.2% (active)	-11%	-11%	90.3% (active)	24%	24%	88.5% (active)
Cc1ccc(NC(=O)c2cc3ccccc3c(N=Nc3cc(S(=O)(=O)O)ccc3O)c2O)c(C)c1	33%	85% (active)	71.8% (active)	33%	84% (active)	52.3%	56%	92% (active)	78.7% (active)	29%	43%	59.9%	50%	92% (active)	82.8% (active)	57%	87% (active)	80.8% (active)
CN(C)c1cccc(F)c1C(=O)NC(=O)Nc1ccc(Cl)cc1	2%	3%	79.7% (active)	1%	4%	75.7% (active)	0%	7%	85.9% (active)	51%	-2%	72% (active)	1%	11%	83% (active)	17%	-2%	91.5% (active)
CSc1nc(SC)c2cnn(Cc3ccccc3)c2n1	-16%	21%	-7.1%	-1%	-15%	4.9%	-15%	25%	9.7%	-11%	-4%	2.35%	-8%	18%	1.3%	18%	7%	16.9%
CCN(CC)CCOc1ccc(/C=C/c2ccccc2)cc1	2%	99% (active)	73% (active)	0%	99% (active)	77.7% (active)	5%	98% (active)	93.7% (active)	-5%	99% (active)	56.7%	6%	99% (active)	93.4% (active)	3%	99% (active)	78% (active)
COc1cccc(CC2N(S(=O)(=O)c3ccc(C)cc3)CCC23C(=O)Nc2ccccc23)c1OC (stereo not drawn)	10%	94% (active)	91.8% (active)	2%	96% (active)	69.4%	10%	96% (active)	82.2% (active)	-3%	93% (active)	39%	-3%	96% (active)	80.7% (active)	3%	96% (active)	92.2% (active)
CCN(CC)CCNCc1ccccc1	-157%	-178%	-7.3%	-49%	-57%	-1.15%	-64%	-67%	10.9%	-62%	-66%	38.7%	-70%	-86%	5.45%	-139%	-119%	1.8%
Cn1cc(/C=C/[N+](=O)[O-])c2ccc(OCc3ccccc3)cc21	2%	-6%	4.75%	-3%	-7%	37%	4%	4%	10.2%	10%	54%	17.5%	14%	34%	76.3% (active)	3%	11%	16.9%
Nc1ccc(C2CCC[C@H]2c2ccc(N)cc2)cc1 (stereo partly drawn)	0%	93% (active)	48.8%	15%	87% (active)	46.8%	14%	90% (active)	53.2%	1%	66%	39.6%	-3%	81% (active)	58.6%	21%	95% (active)	49.1%
COC(=O)c1cc2c(c(C(=O)OC)c1O)C(=O)C=CC2=O	2%	78% (active)	84.5% (active)	8%	95% (active)	84% (active)	5%	80% (active)	80% (active)	10%	95% (active)	56.3%	-2%	90% (active)	69.8%	-28%	95% (active)	70.6% (active)
CCCCCCCCCCCCCCCCOP(=O)([O-])OCC[N+](C)(C)C	99% (active)	99% (active)	99.8% (active)	99% (active)	100% (active)	99.6% (active)	66%	100% (active)	99.6% (active)	97% (active)	99% (active)	99.2% (active)	99% (active)	99% (active)	99.7% (active)	98% (active)	99% (active)	99.8% (active)
CN(C)C1CCC(N=Nc2cc([N+](=O)[O-])ccc2C(=O)O)CC1 (stereo not drawn)	-7%	55%	86.2% (active)	7%	23%	56.7%	-2%	49%	83.6% (active)	1%	18%	15.6%	7%	87% (active)	94.3% (active)	-1%	61%	84.9% (active)
Cc1cccc(C[P+](c2ccccc2)(c2ccccc2)c2ccccc2)c1	76% (active)	97% (active)	90.3% (active)	67%	99% (active)	93.1% (active)	58%	99% (active)	93.3% (active)	32%	98% (active)	91.9% (active)	71% (active)	99% (active)	92.2% (active)	76% (active)	98% (active)	90.3% (active)
CNc1ccc(N)cc1	6%	-9%	-15.1%	-2%	-5%	21.6%	-8%	-2%	-3.85%	5%	1%	26.4%	9%	8%	7.1%	0%	-5%	-15.2%
Cc1ccc2c(ccc(CC(=S)[S-])[n+]2C)c1	10%	41%	58.2%	11%	21%	51.6%	11%	46%	66.3%	10%	37%	47.3%	3%	38%	61.5%	4%	41%	90.2% (active)
O=C(Nc1ccc(C(=O)c2ccccc2)cc1)Nc1ccc(Cl)c(Cl)c1	23%	96% (active)	92.5% (active)	9%	97% (active)	95.2% (active)	23%	97% (active)	94.8% (active)	30%	91% (active)	94.5% (active)	31%	98% (active)	96.1% (active)	38%	97% (active)	94.7% (active)
CCCCCCCCCCCCCCCCN(CC)CC	99% (active)	99% (active)	99.6% (active)	99% (active)	99% (active)	99.7% (active)	99% (active)	100% (active)	99.4% (active)	97% (active)	99% (active)	99.3% (active)	98% (active)	99% (active)	99.7% (active)	99% (active)	99% (active)	99.6% (active)
CCCCc1c2c(nc3c1CCc1cc4cc5c(nc4nc1-3)-c1nc3c(c(CCCC)c1CC5)CCC/C3=N/OC)/C(=N\OC)CCC2	0%	76% (active)	94.2% (active)	2%	94% (active)	96% (active)	-4%	90% (active)	95.8% (active)	-22%	93% (active)	95.3% (active)	-5%	90% (active)	95.9% (active)	-11%	93% (active)	95.7% (active)
CC(C)(C)CC(C)(C)c1ccc(OCCSC(=N)N)cc1	95% (active)	100% (active)	99.3% (active)	99% (active)	100% (active)	99.6% (active)	75% (active)	99% (active)	99.2% (active)	99% (active)	99% (active)	98.6% (active)	99% (active)	100% (active)	99.4% (active)	99% (active)	99% (active)	99.2% (active)
CC(=O)c1c(CO[N+](=O)[O-])n([O-])c2ccccc2[n+]1=O	11%	60%	69.4%	7%	20%	13.6%	13%	40%	42.5%	-1%	17%	22%	-1%	-4%	15.7%	1%	33%	45.9%
O=C(O)Cc1nc2ccccc2[nH]1	1%	95% (active)	25.9%	9%	70% (active)	51.2%	14%	99% (active)	2.85%	0%	34%	14.8%	1%	98% (active)	-3.2%	2%	99% (active)	3.05%
CC(=O)Nc1nnc(C)s1	0%	-3%	4.25%	0%	-3%	-11.8%	-2%	-5%	-4.4%	-3%	6%	13%	1%	1%	-19.3%	1%	-3%	-18.8%
Cc1cc(N)c2ccccc2[n+]1CCCCCCCCCC[n+]1c(C)cc(N)c2ccccc21	42%	98% (active)	89.3% (active)	47%	95% (active)	92.8% (active)	98% (active)	96% (active)	92.3% (active)	90% (active)	99% (active)	91% (active)	97% (active)	98% (active)	91% (active)	51%	97% (active)	81.3% (active)
CCCCSc1n[nH]c(=O)nc1SC	-142%	88% (active)	47.1%	-63%	79% (active)	48.6%	-57%	83% (active)	46.5%	-56%	90% (active)	73.8% (active)	-64%	87% (active)	52.4%	-114%	94% (active)	50.9%
